This note sets out measurements from PubChem BioAssay (NCI).

This is part of a sample that, as a whole, favours compounds with a hit. Of some 83,000 tested, about 20% had one in any assay.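 Plates (96-well) were seeded with cells, treated with compound at one concentration, and incubated for 48 hours before percent growth was determined.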 Values without a mark were called inactive. Active and inactive are the calls of the source. The calls were made as follows: active = growth percent below 10; inactive = the rest.

Holding throughout (test): NCI-60 one-dose screen, 48 h (100 = growth as untreated, 0 = no growth, -100 = all killed)
Holding throughout (conditions): 10 µM unless noted

Test [1] deals with HCT-15 colon.
Test [2] relates to HT29 colon.
Test [3] deals with SNB-75 CNS.
Test [4] has as its system SNB-19 CNS.
Test [5] relates to U251 CNS.
Test [6] deals with PC-3 prostate.
In test [7] the test system is SK-MEL-5 melanoma.
Test [8] has as its system LOX IMVI melanoma.
The subject of test [9] is SK-MEL-28 melanoma.
In test [10] the test system is UACC-62 melanoma.

Regarding `COc1cc(C(=O)/C=C/c2c(C(F)(F)F)nc3sccn23)cc(OC)c1OC`, the growth in test [1] is -62.2% (active); in test [2] it was -11.8% (active); in test [3] it was 29.8%; in [4], 20.7%; in [5], 4.46% (active); in test [6], 16.4%. The growth is 5.95% (active) in test [7], -57.9% (active) in [8] and -18.4% (active) in [9].
Consider `COc1ccc(/C=N/C2=C(C#N)C(c3ccc(OC)cc3)c3ccc4ccccc4c3O2)cc1` (stereo not given), for which the growth in [1] is 44.3%; in test [2], 123%; in test [3], 45.5%; in test [4], 80%; in [5], 84.5%; in test [6] it was 70%. Further, the growth in test [7] is 70.4%; in [8] it was 72.6%; in test [9], 79.7%.
As for `COC(=O)c1c2c(c(C)[n+]([O-])c1C)C(=O)C(NCc1ccc(F)c(Cl)c1)=CC2=O`, the growth in test [1] was 8.29% (active); in [2], 5% (active); in [3] it was 109%; in [4] it was 7.17% (active); in [5], -20.4% (active); in test [6], 5.89% (active). The growth in [7] is -71.6% (active); in test [9], 57.9%.
Take `COc1ccc2oc3c(C)c4c(c(C)c3c2c1)C(=O)N(Cc1ccccc1)C4=O`: the growth is 101% in test [1]; 96.1% in test [2]; 85.9% in test [3]; 95.1% in [4]; 83.5% in test [5]; 85.5% in [6]. Also, the results for the growth in test [7], in [8] and in test [9] were 99.6%, 94% and 103%, respectively.
Turning to `COCCc1ccc(OCC(O)CNC(C)C)cc1` (stereo not given), the growth in test [1] was 102%; in test [2] it was 98.9%; in test [3], 90.4%; in test [4] it was 105%; in [5], 98.2%; in test [6], 96.6%. Besides, the growth in [7] was 108%; in [8] it was 96.6%; in test [9], 98.9%.
Consider `CN(C)CCNc1nc2ccccc2c2c1c1c(n2Cc2ccccc2)-c2ccccc2C1=O`, for which the growth in [1] was -88.2% (active); in [2], -100% (active); in [3] it was -96.1% (active); in [4] it was -86.3% (active); in test [5] it was -95.9% (active); in test [6], -88.6% (active). Also, the growth in [7] was -100% (active); in test [8] it was -96.2% (active); in test [9], -100% (active).
In the case of `Cc1c(C(=O)N[C@@H](Cc2ccccc2)C(=O)C(=O)NCCc2ccccc2)[nH]c2ccccc2c1=O`, the growth was 102% in test [1]; 105% in test [2]; 88.7% in test [3]; 98% in [4]; 99.6% in test [5]; 93.8% in test [6]. Also, the growth in test [7] was 97.8%; in [8], 97.8%; in test [9], 105%.
Take `Cc1cc(/C=C\c2ccc3ccccc3[n+]2C)c(O)c2ncccc12`: the growth in [1] was 27.9%; in test [2], 25.7%; in test [3], 37.8%; in test [4], 11.9%; in [5], 9.3% (active); in test [6], 34.1%. The results for the growth in test [7], in test [8] and in [9] were 6.19% (active), -27.2% (active) and 25.7%, respectively.
Consider `Cn1c(=O)c2[nH]c(NN)nc2n(C)c1=O`, for which the growth in test [1] was 97.2%; in test [2], 105%; in [3], 89.6%; in test [4] it was 110%; in [5] it was 105%; in test [6], 101%. The growth in test [7] is 105%; in [8], 101%; in test [9] it was 103%.
On to `CCc1ccccc1-n1c(-c2ccc(Cl)cc2)cc(-c2ccc(OC)cc2)c(C#N)c1=O`, for which the growth in test [1] was 99.6%; in test [2], 103%; in test [3], 93%; in test [4] it was 105%; in [5], 114%; in test [6], 84.1%. The values for the growth in test [7], in test [8] and in [9] were 101%, 89.6% and 109%, respectively.
As to `O=C1/C(=C\c2c[nH]c3ccccc23)c2ccccc2N1c1c(Cl)cccc1Cl`, the growth in test [1] was 5.59% (active); in test [2], -29.6% (active); in test [3] it was 39.2%; in [5], -34% (active); in [6] it was 2.68% (active); in test [7] it was -39.2% (active). Moreover, the growth is -58.6% (active) in test [10], -100% (active) in [8] and -30.6% (active) in test [9].
In the case of `O=C(N/N=C/C=C/c1ccc([N+](=O)[O-])o1)c1cc2ccccc2cc1O`, the growth was -12.3% (active) in [1]; -11.7% (active) in test [2]; 43.4% in [3]; -16% (active) in [5]; 4.52% (active) in test [6]; -100% (active) in test [7]. Also, the growth in test [10] is -64.3% (active); in test [8] it was -79.5% (active); in test [9], -66.5% (active).
For `N[C@@H](CCCCNCC(=O)O)C(=O)O`, the growth in [1] was 98.8%; in test [2], 116%; in [3], 84.1%; in test [5] it was 99.9%; in [6], 121%; in test [7], 101%. Also, the growth was 94.4% in test [10], 100% in [8] and 104% in test [9].
`N/C(=N/N=C/c1ccccc1)N/N=C\c1ccccc1`: the growth in test [1] was 44.1%; in [2], 27.7%; in test [3], 67.1%; in [5] it was 50.2%; in test [6] it was 64.3%; in test [7], 34.1%. Besides, the growth was 70.5% in test [10], 62.1% in test [8] and 71.9% in [9].
For the compound `Cc1nc2ccccc2c(/C=C/c2ccc(Cl)cc2)c1C(=O)/C=C/c1ccc(F)cc1`, the growth is -15.4% (active) in test [1]; 5.82% (active) in [2]; 51.7% in [3]; -76.8% (active) in test [5]; 20.4% in test [6]; 8.11% (active) in test [7]. Besides, the growth was 0.679% (active) in test [10], -90.3% (active) in test [8] and -27.7% (active) in test [9].
As for `Cc1ccc(N(C(=O)CCc2c[nH]c3ccccc23)[C@H](C(=O)Nc2ccc(Cl)cc2)c2cccc([N+](=O)[O-])c2)cc1`, the growth in test [1] was 70.7%; in [2] it was 86.5%; in [3], 84.1%; in [5], 78%; in test [6] it was 62.2%; in test [7] it was 75.9%. Moreover, the results for the growth in test [10], in [8] and in test [9] were 33.7%, 45.1% and 114%, respectively.
As to `COc1cccc(-c2nn(-c3ccccc3)cc2-c2ccnc(NCCCNC(=O)c3cccc(C(F)(F)F)c3)c2)c1`, the growth was 21% in test [1]; 8.77% (active) in test [2]; 58.6% in test [3]; 24.7% in [5]; 13.3% in test [6]; -64.4% (active) in [7]. The growth is 23.9% in test [10], 28% in test [8] and 50.3% in test [9].
Regarding `CCCCCCN(CCCCCC)c1ccc(/C=C2/SC(=O)N(c3nc(N4CCCC4)nc(N4CCCC4)n3)C2=O)c(C)c1`, the growth in test [1] is 57.9%; in [2] it was 51.8%; in [3] it was 83.3%; in test [5], 53.9%; in test [6], 53.2%; in [7], 58.6%. Moreover, the figures for the growth in test [10], in [8] and in test [9] were 52.7%, 71.8% and 74.3%, respectively.
Turning to `COc1cc(/C=N/NC(=O)Cn2c(C(C)C)nc3ccccc32)ccc1O`, the growth in test [1] is 98.7%; in [2], 98.2%; in test [3], 81.5%; in test [5] it was 110%; in test [6], 94.8%; in [7], 97.6%. In addition, the growth in test [10] was 89.8%; in [8] it was 102%; in test [9] it was 109%.
With `C=CCn1c(C)nc2cc(Nc3nc(N4CCCC4)nc4ccccc34)ccc21`, the growth was 79.4% in [1]; 5.63% (active) in [2]; 107% in test [4]; 96.6% in test [5]; 98.7% in test [6]; 62.4% in test [7]. Further, the growth in test [10] is 113%; in [8] it was 2.4% (active).
With `CCn1c(C)nc2cc(C(N)=O)ccc21`, the growth in test [1] was 92.8%; in test [2] it was 98.7%; in test [3], 90.2%; in test [5] it was 95.4%; in test [6], 101%; in test [7] it was 112%. Besides, the growth in [10] was 89.2%; in [8], 91.6%; in test [9] it was 113%.
Regarding `CCCCOc1nc2ccccc2cc1C1CNC(=O)c2ccccc2N1` (stereo not given), the growth in [1] is 15.3%; in [2], 0.868% (active); in test [3], 3.14% (active); in test [5], 18.6%; in [6], 24.7%; in [7] it was 15.6%. Moreover, the figures for the growth in test [8] and in test [9] were 27.1% and 45.8%, respectively.
In the case of `COc1ccc(-c2nc3c(N)c(CO)c(C)nc3o2)cc1`, the growth in test [1] is 102%; in [2] it was 97.7%; in [3] it was 98.9%; in [5], 96.5%; in [6], 103%; in [7] it was 95.3%. Besides, the values for the growth in test [10] and in test [9] were 97.7% and 106%, respectively.
On to `Cc1cc(NCc2cc(Nc3ccnc4cc(Cl)ccc34)ccc2F)nc(N2CCN(c3ccccc3)CC2)n1`, for which the growth in test [1] was 15.6%; in [2], 13.6%; in [3], 57.7%; in test [5] it was 10.5%; in test [6] it was 42.7%; in [7], 53.3%. Moreover, the growth in test [10] was 70.6%; in test [9], 69.7%.
For `O=S(=O)(Nc1cccc(Cl)c1)c1ccc(-c2cnc(C3CC3)o2)cc1`, the growth in test [1] was 23.9%; in test [2] it was 3.59% (active); in test [3], -25.8% (active); in [5] it was 22.9%; in test [6] it was 26.3%; in test [7] it was 16.4%. For the same compound, the results for the growth in test [10], in [8] and in test [9] were 29.2%, 35.4% and 68.4%, respectively.
Regarding `Cc1ccc(-n2c(-c3ccccc3)c(-c3ccccc3)c3c(SCC(=O)n4[nH]c(N)cc4=O)ncnc32)cc1`, the growth in [1] was 101%; in test [2], 94%; in test [3] it was 97.1%; in test [5] it was 87%; in [6] it was 79.4%; in test [7], 87.3%. Besides, the growth in test [10] was 77.4%; in [8], 97.7%; in [9], 101%.
For the compound `N#Cc1c(N2CCNCC2)nc2sc3cc(Cl)c(Cl)cc3n2c1=N`, the growth is 122% in test [1]; 98.7% in test [2]; 62.2% in test [3]; 107% in [5]; 94.2% in test [6]; 89.9% in test [7]. Besides, the growth is 82.6% in [10], 93.5% in test [8] and 120% in [9].
Turning to `C=CCn1c(C)nc2cc(Nc3nc(Cl)nc4ccccc34)ccc21`, the growth was 92.3% in [1]; 98.8% in test [2]; 96.9% in test [3]; 95.5% in test [5]; 82% in [6]; 91.4% in test [7]. Moreover, the growth in test [10] was 93.1%; in test [8], 104%; in test [9], 107%.
Consider `N#CCN1C(=O)C2C3=C(CCCC3)SC2N=C1CN1CCCC1` (stereo not given), for which the growth is 74.4% in [1]; 110% in test [2]; 88.3% in [3]; 102% in test [5]; 48.5% in test [6]; 98.2% in [7]. For the same compound, the figures for the growth in test [10], in [8] and in [9] were 83.6%, 97.7% and 120%, respectively.
`CC1CC(C(C)(C)C)C(=O)C(C(C)(C)C)C1` (stereo not given): the growth was 97.8% in test [1]; 93.4% in test [2]; 105% in [3]; 105% in test [5]; 108% in [6]; 105% in test [7]. The figures for the growth in test [10], in [8] and in test [9] were 100%, 106% and 116%, respectively.
